# Rows were chosen to be rich in hits. Some 0.9% of all compounds tested hit in one or more screens of this group.
# gsp ag: gsp mutant agonism; gsp mutant cells, cAMP HTRF, 30 min; Potency, µM (doses to about 76.9 µM), usual class: activators; hit rate 0.13% among 340,000; AID 624287; active = well fitted activation curve with a large enough effect; inconclusive = small, poorly fitted or top-dose-only effect, or another doubt; inactive = no such curve, though single readings can be large or run the other way; cell line not stated here;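 also: phosphodiesterase inhibitor Ro 20-1724 added with compounds to block cAMP breakdown; nearly all actives have a fitted effect of over 60% in size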
#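 Cells in DMEM/10% FBS with G418 were pretreated with compounds in DMSO plus […] (300 uM stock) for 30 min at 37C. cAMP was measured by HTRF (cAMP-d2 plus anti-cAMP antibody-K) after 30 min at room temperature.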
# RXFP1 agonist: agonists of human relaxin receptor RXFP1 | Q9HBX9 | HEK293T-RXFP1 cAMP TR-FRET, 30 min; response scale: percent of porcine relaxin response, buffer zero | Potency, µM (series often up to 57.5 µM), most hits filed as activators | hit rate 0.3% among 370,000 | AID 2676; active = well fitted activation curve with a large enough effect; inconclusive = small, poorly fitted or top-dose-only effect; also: nearly all actives have a fitted effect of over 60% in size
# Target sequence (Q9HBX9 whole entry, looked up): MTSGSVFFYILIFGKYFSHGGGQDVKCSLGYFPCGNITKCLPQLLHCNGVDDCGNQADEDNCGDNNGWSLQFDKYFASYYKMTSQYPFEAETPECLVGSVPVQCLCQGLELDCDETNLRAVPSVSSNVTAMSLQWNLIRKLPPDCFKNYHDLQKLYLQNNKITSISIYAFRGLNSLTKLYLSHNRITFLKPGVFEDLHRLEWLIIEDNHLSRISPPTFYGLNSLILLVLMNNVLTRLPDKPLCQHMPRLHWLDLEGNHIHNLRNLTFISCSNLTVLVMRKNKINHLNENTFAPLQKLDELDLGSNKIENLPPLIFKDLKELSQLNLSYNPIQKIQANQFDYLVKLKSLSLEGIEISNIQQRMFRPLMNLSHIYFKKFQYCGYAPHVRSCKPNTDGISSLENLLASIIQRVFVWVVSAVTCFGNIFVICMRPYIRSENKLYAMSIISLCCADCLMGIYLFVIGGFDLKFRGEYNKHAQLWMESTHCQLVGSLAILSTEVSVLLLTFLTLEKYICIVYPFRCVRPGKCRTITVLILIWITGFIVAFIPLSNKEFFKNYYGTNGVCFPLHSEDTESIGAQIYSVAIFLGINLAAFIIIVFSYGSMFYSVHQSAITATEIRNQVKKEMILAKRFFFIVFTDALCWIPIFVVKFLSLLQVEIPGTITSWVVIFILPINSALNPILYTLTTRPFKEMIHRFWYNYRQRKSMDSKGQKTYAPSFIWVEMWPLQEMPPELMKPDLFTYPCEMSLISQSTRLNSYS
#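 HEK293 cells stably expressing RXFP1, treated 30 min at 37C with compounds plus PDE4 inhibitor Ro 20174; cAMP measured by HTRF TR-FRET. Normalized to buffer and 29 nM porcine relaxin; EC50 by Hill fit.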
# RXFP1 antagonist: antagonists of human relaxin receptor RXFP1. Q9HBX9. hit rate 0.59% among 350,000. activity change, negative = inhibition, % at 57.5 µM. AID 1259400. HEK293-RXFP1, relaxin-stimulated cAMP HTRF, 30 min; active compounds read low;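 active = activity change of -60% or lower, but not beyond a set lower limit; inconclusive = change between -60% and -40%, or beyond the set limit; inactive = change above -40%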
# gsp antag: antagonists of gsp mutant (McCune-Albright syndrome). gsp-mutant cells, cAMP HTRF, 30 min. Potency, µM (doses to about 76.9 µM), most hits filed as inhibitors. hit rate 0.4% among 340,000. AID 624288; calls by dose curve; cell line not stated here;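 also: intracellular cAMP measured with PDE inhibitor Ro 20-1724 present during compound exposure; nearly all actives have a fitted effect of over 65% in size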
#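 HTRF cAMP read-out (cAMP-d2 plus anti-cAMP antibody-K in lysis buffer, 30 min RT). Before lysis, cells are exposed to compounds with […] for 30 min at 37C in DPBS containing Ca/Mg, BSA and Tween 20.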
# Hits are given with their value; . = inactive; ? = inconclusive; / = not tested or not shown; [ ] = another dose, or the depositor's remark.
SMILES,gsp ag,RXFP1 agonist,RXFP1 antagonist,gsp antag
COc1ccc(-c2cnc(C)o2)cc1S(=O)(=O)Nc1ccc(NC(C)=O)cc1,/,.,/,/
CCN(C(=O)c1ccco1)c1nnc(-c2ccc(OC)cc2)s1,32µM,?,.,.
CN(c1ccccc1)c1nc(N)c([N+](=O)[O-])c(NC2CCCCC2)n1,.,.,.,50µM
O=C(NCC(=O)N1CCCCCCC1)c1cccc([N+](=O)[O-])c1,.,.,.,.
CN(Cc1ccccc1)C(=O)c1ccccc1N(C)S(=O)(=O)c1ccccc1,.[15.4 µM],.,-62,.
CCCCNC(C(=O)Nc1cccc(S(=O)(=O)N2CCOCC2)c1)c1ccccc1 (centres undefined),.[15.4 µM],.,.,11µM
Cc1ccc(N(CC(=O)Nc2ccc(C)c(F)c2)S(=O)(=O)c2c(C)n[nH]c2C)cc1,/,.,/,/
Cc1ccc(CNC(=O)CSc2ncc3c(n2)-c2ccc(Cl)cc2N(Cc2ccccc2)S3(=O)=O)cc1,/,28µM,/,/
O=C(Nc1ccc2c(c1)OCCO2)c1cnc2ccccn2c1=O,8.9µM,/,.,.
CCN1CCN(C(=O)c2ccc3c(c2)N(Cc2cccc(Cl)c2)C(=O)c2ccccc2S3(=O)=O)CC1,/,.,.,/
COC(=O)c1sccc1NC(=O)CN(C)NS(=O)(=O)c1ccc(Cl)cc1,.,.,.,.
Cn1cc(C(=O)Nc2ccc(F)c(Cl)c2)cn1,.,.,.,.
O=C(CCS(=O)(=O)c1nc(-c2cccs2)cc(C(F)(F)F)n1)Nc1cc(Br)ccc1O,/,.,-116,/
COc1ccc(OCC(=O)NC(Cc2c[nH]c3ccccc23)C(=O)O)cc1 (centres undefined),/,.,.,/
CCOc1ccc2[nH]c(=O)c(CN(CCCN3CCOCC3)Cc3nnnn3Cc3ccc(OC)cc3)cc2c1,.[15.4 µM],.,.,/
O=C(Nc1cccc(S(=O)(=O)Nc2ccc(Cl)cc2)c1)c1ccc(Cl)nc1,.,.,.,45µM
O=[N+]([O-])/C=C\c1ccc(N2CCCC2)c(F)c1,.,.,-68,.
COc1cccc(NC(=O)C2CCCN(S(=O)(=O)c3cn(C(C)C)cn3)C2)c1 (centres undefined),/,.,.,/
CC(=O)Nc1ccn(C2COC(COC(=O)c3ccccc3)O2)c(=O)n1 (centres undefined),/,/,.,/
Cc1nc(SC(C)C(=O)Nc2ccccc2Cl)cc(-c2ccccc2)n1 (centres undefined),/,.,-72,/
CCN(CC)CCCNC(=O)CSc1nc2nc(C)c(Cc3ccccc3C)c(C)n2n1,/,.,.,/
Cc1nnc2c3ccccc3c(-c3ccc(O)cc3)nn12,?,.,.,.
Cc1cc(C)c(S(=O)(=O)N2CCN(c3ccccn3)CC2)c(C)c1,.[15.4 µM],.,-95,.
CCOC(=O)c1cccc(NC(=O)c2sc3nc[nH]c(=O)c3c2C)c1,/,.,.,/
Cc1cc(C(=O)NCCN2C(=O)S/C(=C\c3cccs3)C2=O)ccc1[N+](=O)[O-],.,.,.,25µM
SMILES,gsp ag,RXFP1 agonist,RXFP1 antagonist,gsp antag
COc1cnn(-c2ccc(C)cc2)c(=O)c1SCc1ccccc1,?,.,.,32µM
C=CCc1cc(Cl)ccc1OCCNCCOC,.[15.4 µM],.,-81,.
CSc1nc(-c2cccs2)c(C#N)c(=O)[nH]1,.[15.4 µM],14µM,.,.
CSc1nc(C)cc(SCC(=O)Nc2ccccc2)n1,32µM,.,.,?
Cc1ccccc1C(=O)N1CCN(c2ccc(NC(=O)c3ccc4c(c3)OCCO4)cc2)CC1,.[15.4 µM],.,?,35µM
CCOc1ccc2nc(NC(=O)C3(C)CC3(Br)Br)sc2c1 (centres undefined),.,/,-84,?
C/C(=N\O)[C@@H](C)NCC(C)(C)CN[C@H](C)/C(C)=N/O,/,/,.,/
COc1cccc(S(=O)(=O)Nc2ccc(C(=O)Nc3ccncc3)cc2)c1,.,.,/,.
CCOc1ccc(Nc2cc(C)nc3ccc(C)cc23)cc1,.[15.4 µM],/,.,?
COc1ccc(CN2C(=O)c3cccnc3C2=O)cc1S(=O)(=O)NCc1ccc(C)o1,?,16µM,.,.
O=C(O)c1cc(-c2ccc3c(c2)OCO3)nc2ccc(Br)cc12,10µM,16µM,.,.
Fc1ccc(-c2onc3ccc(C4OCCO4)cc23)cc1,.[15.4 µM],.,.,11µM
O=C(NCC(c1ccc2c(c1)OCO2)N1CCN(c2ccccc2)CC1)C(=O)Nc1ccc(F)cc1 (centres undefined),/,.,.,/
CNC(=O)NC(=O)CSc1nc(-c2cccs2)c(C#N)c(=O)[nH]1,?,14µM,.,.

# High-throughput results: PubChem BioAssay, National Center for Advancing Translational Sciences (NCATS)
